A short description of assay [1]: qHTS assay to identify small molecule antagonists of the glucocorticoid receptor (GR) signaling pathway - cell viability counter screen (AID 720693). Further: nearly all actives have a fitted effect of over 55% in size. Further: potency means the concentration at half of the fitted maximal effect.
Assay [2] in a line: qHTS assay for identifying genotoxic compounds that show differential cytotoxicity against isogenic chicken DT40 cell lines with known DNA damage response pathways - Rad54/Ku70 mutant cell line (AID 743015). Further: nearly all actives have a fitted effect of over 60% in size. Further: potency means the concentration at half of the fitted maximal effect.
Assay [3] is described as follows: qHTS assay to identify small molecule antagonists of the androgen receptor (AR) signaling pathway - cell viability counter screen (AID 743033; further: nearly all actives have a fitted effect of over 45% in size).
A short description of assay [4]: qHTS assay to identify small molecule antagonists of the androgen receptor (AR) signaling pathway using the MDA cell line - cell viability counter screen (AID 743041; further: nearly all actives have a fitted effect of over 45% in size). An outline of the steps:
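Viability read by CellTiter-Fluor fluorescence in the same wells as the antagonist screen, added after 15.5 h of a 16 h, 37C exposure. Human breast carcinoma MDA-kb2 AR-luc cells, compounds co-dosed with agonist R1881.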

Assay [5] is described as follows: qHTS assay to identify small molecule antagonists of the thyroid receptor (TR) signaling pathway - cell viability counter screen (AID 743064). Further: nearly all actives have a fitted effect of over 50% in size. Further: potency means the concentration at half of the fitted maximal effect. An outline of the steps: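 Counter screen for cytotoxicity: compound plus T3 (1 nM final) on GH3.TRE-Luc cells, 23.5 h at 37 °C, then fluorescence viability readout with CellTiter-Fluor.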
Assay [6] is described as follows: qHTS assay to identify small molecule antagonists of the thyroid receptor (TR) signaling pathway (AID 743065). Further: nearly all actives have a fitted effect of over 55% in size. Further: potency means the concentration at half of the fitted maximal effect. An outline of the steps:
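Antagonism measured as loss of luciferase signal in GH3 cells stably carrying a TRE-luciferase reporter, co-treated with compound and T3 (1 nM final) for 23.5 h at 37 C. Viability was read in the same well by CellTiter-Fluor.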

Assay [7] deals with thyroid hormone receptor (rat, GH3 cells). Description: qHTS assay to identify small molecule agonists of the thyroid receptor (TR) signaling pathway (AID 743066; calls by dose curve).
Assay [8] has as its target Estrogen receptor (Homo sapiens) (UniProt P03372). Description: qHTS assay to identify small molecule antagonists of the estrogen receptor alpha (ER-alpha) signaling pathway (AID 743069; active means well fitted curve in the direction sought with a large enough effect in the signal ratio in the repeat runs, not every such curve was filed as active; inconclusive means weak or mixed curves, or effect the other way; inactive means no such curve, though single readings can be large or run the other way; the % refers to the signal ratio; further: potency means the concentration at half of the fitted maximal effect). In outline:
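Antagonist mode: compounds in DMSO were co-added with 17beta-estradiol to ER-alpha-bla HEK293 cells (2% charcoal-stripped serum) and left 18 h at 37C. Reporter inhibition was measured as FRET fluorescence after 2 h LiveBLAzer substrate at room temperature.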

Assay [9] can be described thus: qHTS assay to identify small molecule antagonists of the estrogen receptor alpha (ER-alpha) signaling pathway - cell viability counter screen (AID 743074; calls by dose curve;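 further: HEK293 cells carrying ER-alpha-UAS-bla reporter stimulated with 17beta-estradiol; nearly all actives have a fitted effect of over 45% in size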).
The target of assay [10] is Estrogen receptor (Homo sapiens) (UniProt P03372). Briefly: qHTS assay to identify small molecule agonists of the estrogen receptor alpha (ER-alpha) signaling pathway (AID 743075; calls by dose curve;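 further: HEK293 GripTite cells with ER-alpha and UAS-driven beta-lactamase reporter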).
Chain of Estrogen receptor (Homo sapiens) (P03372 whole entry, looked up): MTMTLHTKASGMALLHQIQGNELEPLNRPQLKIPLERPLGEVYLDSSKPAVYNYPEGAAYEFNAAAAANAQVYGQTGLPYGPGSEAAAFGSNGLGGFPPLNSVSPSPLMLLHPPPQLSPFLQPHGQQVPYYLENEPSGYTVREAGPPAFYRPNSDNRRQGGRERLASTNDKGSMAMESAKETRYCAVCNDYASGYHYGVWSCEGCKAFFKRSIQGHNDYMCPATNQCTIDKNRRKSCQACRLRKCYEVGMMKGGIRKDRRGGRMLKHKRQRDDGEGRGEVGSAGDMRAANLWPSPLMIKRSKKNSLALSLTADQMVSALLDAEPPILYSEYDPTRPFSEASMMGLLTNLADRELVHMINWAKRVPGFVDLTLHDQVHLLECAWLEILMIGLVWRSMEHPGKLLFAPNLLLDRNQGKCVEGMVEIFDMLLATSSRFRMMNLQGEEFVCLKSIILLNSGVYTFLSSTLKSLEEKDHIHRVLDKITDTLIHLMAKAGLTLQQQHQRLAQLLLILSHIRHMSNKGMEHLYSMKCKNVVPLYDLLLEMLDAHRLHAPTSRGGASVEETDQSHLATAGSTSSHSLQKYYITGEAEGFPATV
The target is the same in assay [11]. Description: qHTS assay to identify small molecule agonists of the estrogen receptor alpha (ER-alpha) signaling pathway using the BG1 cell line (AID 743079). Further: nearly all actives have a fitted effect of over 20% in size.
Assay [12] can be described thus: qHTS assay to identify small molecule antagonists of the estrogen receptor alpha (ER-alpha) signaling pathway using the BG1 cell line (AID 743080; calls by dose curve;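 further: BG1 cells stimulated with 17beta-estradiol alongside compound; series mostly up to about 70 µM; nearly all actives have a fitted effect of over 25% in size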). An outline of the steps: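 Quantitative HTS on the Tox21 10K library: BG1 cells with endogenous ER-alpha and ERE-luciferase reporter, 17beta-estradiol stimulation, 21.5 h compound exposure, luminescence endpoint with parallel fluorescence cytotoxicity counter-read.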

Assay [13] in a line: qHTS assay to identify small molecule antagonists of the estrogen receptor alpha (ER-alpha) signaling pathway using the BG1 cell line - cell viability counter screen (AID 743081).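 Further: compound given together with 17beta-estradiol as the ER stimulus; nearly all actives have a fitted effect of over 45% in size.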 Further: potency means the concentration at half of the fitted maximal effect.
A further assay concerns the target Aromatase (Homo sapiens) (UniProt P11511). Briefly: qHTS assay to identify aromatase inhibitors (AID 743083). Further: nearly all actives have a fitted effect of over 55% in size. Further: potency means the concentration at half of the fitted maximal effect.
In assay [14] the target is Androgen receptor (Homo sapiens) (UniProt P10275). Briefly: qHTS assay to identify small molecule antagonists of the androgen receptor (AR) signaling pathway (AID 743035; active means well fitted inhibition curve with a large enough effect in the signal ratio in the repeat runs, not every such curve was filed as active; inconclusive means weak or mixed curves, or effect the other way; inactive means no such curve, though single readings can be large or run the other way; the % refers to the signal ratio; further: potency means the concentration at half of the fitted maximal effect). In outline: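 Antagonist mode: AR-bla HEK293 cells co-treated with test compounds and agonist R1881 for 16 h at 37C, 5% CO2. Beta-lactamase activity read as FRET fluorescence after 2 h room-temperature substrate loading.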
Chain of Androgen receptor (Homo sapiens) (P10275 whole entry, looked up): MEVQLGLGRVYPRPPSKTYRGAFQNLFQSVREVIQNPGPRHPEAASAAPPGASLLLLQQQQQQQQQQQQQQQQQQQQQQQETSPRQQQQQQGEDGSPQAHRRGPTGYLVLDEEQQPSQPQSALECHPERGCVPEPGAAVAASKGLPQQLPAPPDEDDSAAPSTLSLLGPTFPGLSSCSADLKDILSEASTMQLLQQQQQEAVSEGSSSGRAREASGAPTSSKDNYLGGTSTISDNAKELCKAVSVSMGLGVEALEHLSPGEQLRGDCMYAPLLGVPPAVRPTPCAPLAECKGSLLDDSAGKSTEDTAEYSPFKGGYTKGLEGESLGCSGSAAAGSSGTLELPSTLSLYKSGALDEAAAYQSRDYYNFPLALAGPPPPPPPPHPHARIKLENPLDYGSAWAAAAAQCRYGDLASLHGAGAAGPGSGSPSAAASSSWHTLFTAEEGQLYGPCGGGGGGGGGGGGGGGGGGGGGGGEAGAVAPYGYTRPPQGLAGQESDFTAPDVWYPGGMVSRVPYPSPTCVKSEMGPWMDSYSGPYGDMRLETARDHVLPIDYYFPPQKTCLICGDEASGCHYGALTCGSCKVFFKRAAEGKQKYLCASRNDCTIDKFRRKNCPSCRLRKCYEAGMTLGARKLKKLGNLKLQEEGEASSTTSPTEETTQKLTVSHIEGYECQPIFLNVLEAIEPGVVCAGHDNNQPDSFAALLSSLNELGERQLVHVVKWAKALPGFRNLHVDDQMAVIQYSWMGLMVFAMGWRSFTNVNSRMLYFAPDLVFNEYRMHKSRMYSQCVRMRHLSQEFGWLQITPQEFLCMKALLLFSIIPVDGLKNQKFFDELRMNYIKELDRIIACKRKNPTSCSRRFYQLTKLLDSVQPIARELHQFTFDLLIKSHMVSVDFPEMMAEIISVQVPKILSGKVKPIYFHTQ

Assay [15] has the same target. Description: qHTS assay to identify small molecule agonists of the androgen receptor (AR) signaling pathway using the MDA cell line (AID 743040; further: nearly all actives have a fitted effect of over 20% in size). In outline: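 Luciferase agonist assay: 16 h compound exposure at 37C without CO2 in MDA-kb2 AR-luc cells, whose MMTV promoter responds to both AR and GR. Luminescence measured after 30 min room-temperature incubation with ONE-Glo.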

Assay [16] has the same target. Briefly: qHTS assay to identify small molecule antagonists of the androgen receptor (AR) signaling pathway using the MDA cell line (AID 743042; further: nearly all actives have a fitted effect of over 55% in size). In outline: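 Antagonist mode: compounds plus R1881 agonist added to MDA-kb2 AR-luc cells, incubated 16 h at 37C. Luciferase reporter luminescence quantified, with multiplexed CellTiter-Fluor readout for cell viability.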

A short description of assay [17]: qHTS assay for identifying genotoxic compounds that show differential cytotoxicity against isogenic chicken DT40 cell lines with known DNA damage response pathways - wild type cell line (AID 743012). Further: nearly all actives have a fitted effect of over 60% in size. An outline of the steps: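 Viability by ATP luminescence (CellTiter-Glo, 30 min RT) after 40 h compound treatment at 37 C/5% CO2, using 300 parental DNA repair-proficient DT40 cells per well.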

A short description of assay [18]: qHTS assay for identifying genotoxic compounds that show differential cytotoxicity against isogenic chicken DT40 cell lines with known DNA damage response pathways - Rev3 mutant cell line (AID 743014).

Molecules are shown by their SMILES. Unmarked numbers belong to inactive results. Calls of active or inactive are those of the source. Unless noted, the call rests on the fitted dose curve; in most records, active means well fitted curve in the direction sought with a large enough effect in the repeat runs; inconclusive means weak or mixed curves; inactive means no such curve, though single readings can be large; an effect the other way counts as inactive or inconclusive.

Chain of Aromatase (Homo sapiens) (P11511 whole entry, looked up): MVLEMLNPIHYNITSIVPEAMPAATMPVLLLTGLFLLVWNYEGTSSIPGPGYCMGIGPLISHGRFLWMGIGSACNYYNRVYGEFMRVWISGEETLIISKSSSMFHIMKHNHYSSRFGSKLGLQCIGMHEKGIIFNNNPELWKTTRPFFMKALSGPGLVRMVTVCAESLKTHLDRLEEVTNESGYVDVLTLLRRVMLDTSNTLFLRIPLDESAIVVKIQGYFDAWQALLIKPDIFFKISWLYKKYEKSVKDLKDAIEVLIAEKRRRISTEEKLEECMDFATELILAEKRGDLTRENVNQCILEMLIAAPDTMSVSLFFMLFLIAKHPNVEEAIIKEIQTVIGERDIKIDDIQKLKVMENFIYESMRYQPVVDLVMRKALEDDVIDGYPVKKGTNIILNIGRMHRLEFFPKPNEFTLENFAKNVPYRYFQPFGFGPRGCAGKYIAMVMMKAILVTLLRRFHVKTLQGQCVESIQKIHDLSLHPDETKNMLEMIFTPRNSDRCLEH

As to `O=[N+]([O-])c1ccc2[nH]ncc2c1`, the Potency entry in assay [1], in assay [2], in assay [3], in assay [4], in assay [5] and in assay [6] was “inactive” throughout. Besides, the Potency entry in assay [7], in [8], in assay [9], in assay [10], in [11] and in assay [12] was “inactive” throughout. Also, the Potency entry (in assay [13]; in the assay with Aromatase (Homo sapiens)) was “inactive” each time.

Regarding `CC(=O)OC[C@H]1O[C@@H](n2ncc(=O)[nH]c2=O)[C@H](OC(C)=O)[C@@H]1OC(C)=O`, the Potency entry in assay [1], in [15], in [4], in [16], in [5] and in assay [6] was “inactive” in each case. Besides, the Potency entry in [7], in [9], in assay [10], in [11], in assay [12] and in [13] was “inactive” in each case. Also, the Potency result in the assay with Aromatase (Homo sapiens) is “inactive”. For the same compound, the Potency in assay [2] was 1.06 µM (active); in [14], 5.35 µM (active); in assay [8], 2.68 µM [inconclusive] (active).

For the compound `CCc1cc(C2=C(C(=O)O)N(c3ccccc3C(F)(F)F)S(=O)(=O)c3ccccc32)cc2c1OCO2`, the Potency entry in assay [1], in [3], in assay [4], in assay [6], in [7] and in assay [9] was “inactive” in each case. Moreover, the Potency in assay [5] was 2.41 µM (active).

Consider `c1cc(CCCc2ccncc2)ccn1`, for which the Potency result in assay [1], in assay [3], in [4], in assay [6], in assay [7] and in [8] was “inactive” in each case. Besides, the Potency entry in assay [9], in assay [10], in assay [11], in assay [12] and in assay [13] was “inactive” each time. Also, the Potency with Aromatase (Homo sapiens) was 13.7 µM (active).

As for `COc1ccnc(CS(=O)c2nc3ccc(OC(F)F)cc3[nH]2)c1OC` (configuration not stated), the Potency entry in assay [1], in assay [3], in assay [4], in assay [5], in assay [7] and in assay [9] was “inactive” in each case. For the same compound, the Potency result (in [10]; in assay [12]; in [13]; with Aromatase (Homo sapiens)) was “inactive” each time.

For the compound `Cc1cc(C(=O)O)ccc1[N+](=O)[O-]`, the Potency entry in [17], in [2], in assay [4], in [5], in [6] and in assay [7] was “inactive” in each case. In addition, the Potency entry (in assay [9]; in assay [10]; in [11]; in [12]; in assay [13]; in the assay with Aromatase (Homo sapiens)) was “inactive” throughout.

As to `CCCCCCCCCCCC(=O)OC[C@@H](O)[C@H]1OC[C@H](OCCO)[C@H]1OCCO`, the Potency entry in [1], in assay [4], in assay [6], in assay [7], in [9] and in assay [10] was “inactive” in each case. In addition, the Potency result in assay [11] and in assay [13] was “inactive” each time. Moreover, the Potency in [18] was 53.2 µM (active).

In the case of `O=C(Nc1ccc(S(=O)(=O)N2CCOCC2)cc1)c1cc(Cl)ccc1NS(=O)(=O)c1ccc(Cl)s1`, the Potency is 16.9 µM (active) in [1] and 18.8 µM (active) in assay [6]. The Potency result in [3], in [4], in assay [10], in assay [11], in [12] and in assay [13] was “inactive” throughout. Also, the Potency entry with Aromatase (Homo sapiens) was “inactive”.

Turning to `Cc1ccc(N=Nc2c(O)c(C(=O)O)cc3ccccc23)c(S(=O)(=O)O)c1`, the Potency entry (in assay [1]; in assay [4]; in assay [7]; in assay [9]; with Aromatase (Homo sapiens)) was “inactive” in each case. For the same compound, the results for the Potency in assay [2], in assay [5] and in assay [13] were 13.3 µM (active), 26.5 µM (active) and 16.7 µM (active), respectively.

The record behind these values is PubChem BioAssay (Tox21).
